The values below come from PubChem BioAssay (NCI).

About 83,000 compounds went through this panel and 20% of them were active in at least one assay; those are over-represented in the sample as a whole.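 In brief: 96-well plates, 48 h treatment, single concentration, percent growth endpoint.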 A number with no mark means an inactive call. Calls of active or inactive are those of the source. How the source made its calls: active means growth percent below 10; inactive means the rest.

The test system of one assay is HL-60(TB) leukemia. Briefly: NCI-60 one-dose screen, 48 h (100 = growth as untreated, 0 = no growth, -100 = all killed). Particulars: 10 µM unless noted.
`CC(=O)OC[C@@]1(C)C2CC[C@]3(C)C(CC=C4C5CC(C)(C)CC[C@]5(C(=O)Nc5ccccc5)CC[C@]43C)[C@@]2(C)C[C@@H](OC(C)=O)[C@@H]1OC(C)=O` (stereo not given in full): the growth was 22.6%.

In the case of `COC(=O)C(Cc1ccc(O)c(O)c1)NC(=O)C(CSC/C=C(\C)CCCC(C)CCCC(C)CCCC(C)C)NC(C)=O` (stereo not given), the growth was -22.9% (active).

Take `CN1CCc2c(sc3ncnc(N/N=C/c4ccc(Cl)cc4Cl)c23)C1`: the growth is -49.9% (active). Same read-out and setting: the result for `COc1ccc2[nH]c(O)c(N=Nc3nc(-c4ccc(C#N)cc4)cs3)c2c1` reads 84.4%. On the same count and under the same terms, the result for `COc1ccc(C(=O)NC(=S)N2CCN(c3ncnc4c3cnn4-c3ccccc3)CC2)cc1` reads 80.5%; that for `CN(C)C(=O)c1cc(-c2ccc3ncnc(N4CCc5cc(F)c(Cl)cc54)c3c2)cnc1N`, -73.8% (active); that for `COc1cc(NC(=O)c2cc(-c3ccc(F)cc3F)ccc2O)cc(OC)c1OC`, 15.8%.

Turning to `O=C(/C=C/c1cccc(OCc2ccccc2)c1)c1nc2ccccc2[nH]1`, the growth was 5.75% (active). Still for that read-out and setting: next, `CC(C)CSc1nc(NCCc2c[nH]c3ccccc23)c(C#N)c(-c2ccc(F)cc2)n1`: 49.7%; `COC(=O)CC1CC1C1Cc2c(nc(N(C)S(C)(=O)=O)nc2C(C)C)-c2ccc(F)cc21` (stereo not given): 58.7%. Still for that read-out and setting: the result for `CCCn1c(=O)c2[nH]c(-c3ccc(OCc4nc5ccc(C(F)(F)F)cc5[nH]4)cc3)nc2n(CCC)c1=O` reads 55.9%. The same measure, in the same setting: the result for `CC1[C@H]2[C@H](C[C@H]3[C@@H]4CC=C5c6sc(Nc7cccc(Cl)n7)nc6CC[C@]5(C)[C@H]4CC[C@@]32C)O[C@]12CC[C@@H](C)CO2` (stereo not given in full) reads 45.4%. On to `O=C(O)CCN1C(=O)/C(=C/C=C/c2ccc([N+](=O)[O-])o2)SC1=S`, for which the growth was -11% (active). Same read-out and setting: next, `O=C(c1ccc(Cl)cc1)C1[C@H](c2ccccc2Br)[C@@H](c2ccccc2)NC12C(=O)Nc1ccc(Br)cc12` (stereo not given in full): -6.61% (active). Same read-out and setting: next, `C#C[C@]1(O)CC[C@H]2[C@@H]3CC=C4c5sc(Nc6ccc(C(F)(F)F)cn6)nc5CC[C@]4(C)[C@H]3CC[C@@]21C`: 1.27% (active); `C=CCSc1nnc(-c2ccc(-c3nc4ccccc4[nH]3)cc2)o1`: 57.6%. On the same count and under the same terms, next, `Cc1cccc2cc(-c3cc(-c4ccccc4)nc(=S)[nH]3)c(Cl)nc12`: 58.9%. Turning to `Cc1cccc(NC(=O)CN2CCN(c3ncnc4c3cnn4-c3ccccc3)CC2)c1`, the growth was 88.3%.

As for `Cc1cc2c(cc1Cl)C(=O)/C(=C/c1ccccc1)O2`, the growth is -13.7% (active). Same read-out and setting: next, `COc1ccc(N2N=C(c3ccc4c(c3)OCO4)CC2c2cccc(NC(=O)CCNS(=O)(=O)c3ccc(Cl)cc3)c2)cc1` (stereo not given): 34.4%. Same read-out and setting: the result for `COc1cc(C2CC(c3cc(OC)c(OC)c(OC)c3)=NN2c2ccccc2)ccc1OCc1ccc(C)cc1` (stereo not given) reads 101%. Still for that read-out and setting: next, `Cc1ccc2c(c1)C(=O)/C(=C/c1ccc([N+](=O)[O-])cc1)S2`: 107%; `COc1ccc(/C=C/c2nc3ccccc3c(=O)n2CC(=O)Nc2ccc(OC)cc2)cc1`: 82%; `O=c1[nH]c2ccc(Cl)cc2cc1CSc1ccc(Nc2nccc(-c3ccc(Cl)cc3)n2)cc1`: 52.4%. For `Cc1ccc(C(=O)N/C(=C2/OCCN2C)[P+](c2ccccc2)(c2ccccc2)c2ccccc2)cc1`, the growth was 38.8%.

Consider `Nc1nc2cc(-c3ccc4ncnc(NCc5ccccc5)c4c3)ccc2o1`, for which the growth was -43.8% (active). Same read-out and setting: the result for `CS(=O)(=O)Nc1cc(-c2ccc3ncnc(N4CCc5cc(F)c(Cl)cc54)c3c2)cnc1Cl` reads 14.3%. In the case of `O=C(C1=CNC(=S)NC1c1ccc(O)cc1)c1cc2ccccc2oc1=O` (stereo not given), the growth was 79.5%. In the case of `COc1ccc(C(=O)Nc2ccc(-c3ccc4c(c3)NC(=O)/C4=C\c3ccc[nH]3)cc2)cc1`, the growth was 89.6%. On the same count and under the same terms, next, `COc1cccc(NC(=O)c2ccc(NC(=O)CCl)s2)c1`: -28.2% (active). On the same count and under the same terms, the result for `Cc1ccc(/C(N)=N/c2sc(-c3ccccc3)nc2-c2ccccc2)cc1` reads 87%; that for `CC(C)(C)c1cc(/C=C2\S/C(=N/c3ncn[nH]3)NC2=O)cc(C(C)(C)C)c1O`, 6.76% (active).

Consider `Cc1ccc(NC(=O)N/N=C/c2c[nH]c3ccccc23)c(C)c1`, for which the growth was 1.73% (active).

The next assay concerns MDA-MB-468 breast. The assay is described as above. Particulars: 10 µM unless noted.
For `O=[P+](O)c1ccccc1`, the growth was 114%. Still for that read-out and setting: next, `CC[C@H](C)[C@H](NC(=O)Nc1ccccc1)C(=O)N(C)[C@H](C[C@@H](OC(C)=O)c1nc(C(=O)N[C@@H](Cc2ccccc2)C[C@H](C)C(=O)OC)cs1)C(C)C`: -1.4% (active). On the same count and under the same terms, the result for `N#CCN(CC#N)[N+](=O)[O-]` reads 112%; that for `COC(=O)[C@@H](C)C[C@H](Cc1ccc(F)cc1)NC(=O)c1csc([C@@H](C[C@H](C(C)C)N(C)C(=O)[C@@H](NC(=O)[C@H]2CCCCN2C)C2CC2)OC(C)=O)n1`, 22.5%. For `CC[C@H](C)[C@H](NC(=O)[C@H]1CCCCN1C)C(=O)N(C)[C@H](CCc1nc(C(=O)N[C@@H](Cc2ccccc2)C[C@H](C)C(=O)OC)cs1)C(C)C`, the growth was 35%. Consider `C=CCn1cc(C=C2C(=O)N(C)C(=O)N(C)C2=O)c2ccccc21`, for which the growth is -35.5% (active).

Consider `NNc1ccccc1`, for which the growth was 109%.
